From the supplement of paper PMC7411054

Legend:
Settings in all cases: treatment time: 24 h
[1] = system: A549-ACTB-RAB5A; experiment: lowest phenotypically active concentration; higher = less potent
Procedure, shortened: (§1)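 Four wells per concentration (0.3, 1, 3 or 9 µM) were treated for 24 h in each of fifteen gene-edited reporter lines from A549, HepG2 and WPMY1 cells, then imaged live. After normalising live-cell features to solvent control wells, deviation was defined as ≥3 of 4 wells lying past the 95th percentile of control Euclidean distances. Reproducibility was defined as a median replicate Pearson correlation above the 95th percentile of non-replicates. Both had to hold for phenotypic activity.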

[2] = system: A549-CANX-COX4; experiment: as above
Procedure, shortened: as §1

[3] = system: A549-GM130-SQSTM1; experiment: as above
Procedure, shortened: as §1

[4] = system: A549-TP53BP1-CLTA; experiment: as above
Procedure, shortened: as §1

[5] = system: A549-TUBA1B-RELA; experiment: as above
Procedure, shortened: as §1

[6] = system: HepG2-TP53BP1-CLTA; experiment: as above
Procedure, shortened: as §1

[7] = system: A549-ACTB-RAB5A; experiment: phenotypically active (imaging signature differs from DMSO and reproducible) at any of 0.3-9 uM (binary (1 = active, 0 = inactive)); higher = active
Procedure, shortened: as §1

[8] = system: A549-CANX-COX4; experiment: as above
Procedure, shortened: as §1

[9] = system: A549-GM130-SQSTM1; experiment: as above
Procedure, shortened: as §1

[10] = system: A549-TP53BP1-CLTA; experiment: as above
Procedure, shortened: as §1

[11] = system: A549-TUBA1B-RELA; experiment: as above
Procedure, shortened: as §1

[12] = system: HepG2-ACTB-RAB5A; experiment: as above
Procedure, shortened: as §1

[13] = system: HepG2-CANX-COX4; experiment: as above
Procedure, shortened: as §1

[14] = system: HepG2-GM130-SQSTM1; experiment: as above
Procedure, shortened: as §1

[15] = system: HepG2-TP53BP1-CLTA; experiment: as above
Procedure, shortened: as §1

[16] = system: HepG2-TUBA1B-RELA; experiment: as above
Procedure, shortened: as §1

[17] = system: WPMY1-CANX-COX4; experiment: as above
Procedure, shortened: as §1

[18] = system: WPMY1-GM130-SQSTM1; experiment: as above
Procedure, shortened: as §1

[19] = system: WPMY1-TP53BP1-CLTA; experiment: as above
Procedure, shortened: as §1

[20] = system: WPMY1-TUBA1B-RELA; experiment: as above
Procedure, shortened: as §1

CC[C@@H](N)CNc1ccnc(-c2cc(-c3cnn(C)c3)ccc2O)n1
3 µM: lowest phenotypically active concentration [2]
1 µM: lowest phenotypically active concentration [1] | lowest phenotypically active concentration [3] | lowest phenotypically active concentration [4] | lowest phenotypically active concentration [5] | lowest phenotypically active concentration [6]
active: phenotypically active [7] 1 | phenotypically active [8] 1 | phenotypically active [9] 1 | phenotypically active [10] 1 | phenotypically active [11] 1 | phenotypically active [12] 1 | phenotypically active [13] 1 | phenotypically active [14] 1 | phenotypically active [15] 1 | phenotypically active [16] 1 | phenotypically active [17] 1 | phenotypically active [18] 1 | phenotypically active [19] 1 | phenotypically active [20] 1

CC(=O)NCC(=O)N1[C@@H]2CC[C@H]1c1ccc(Nc3ncc(C(F)(F)F)c(NC4CCC4)n3)cc12
≤ 0.3 µM: lowest phenotypically active concentration [1] | lowest phenotypically active concentration [2] | lowest phenotypically active concentration [3] | lowest phenotypically active concentration [4] | lowest phenotypically active concentration [5] | lowest phenotypically active concentration [6]
active: phenotypically active [7] 1 | phenotypically active [8] 1 | phenotypically active [9] 1 | phenotypically active [10] 1 | phenotypically active [11] 1 | phenotypically active [12] 1 | phenotypically active [13] 1 | phenotypically active [14] 1 | phenotypically active [15] 1 | phenotypically active [16] 1 | phenotypically active [17] 1 | phenotypically active [18] 1 | phenotypically active [19] 1 | phenotypically active [20] 1

C[C@@H]1COCCN1c1cc(C2(S(C)(=O)=O)CC2)nc(-c2cccc3[nH]ccc23)n1
active: phenotypically active [7] 1 | phenotypically active [8] 1 | phenotypically active [9] 1 | phenotypically active [10] 1 | phenotypically active [11] 1 | phenotypically active [12] 1 | phenotypically active [13] 1 | phenotypically active [14] 1 | phenotypically active [15] 1 | phenotypically active [16] 1 | phenotypically active [17] 1 | phenotypically active [18] 1 | phenotypically active [19] 1 | phenotypically active [20] 1
1 µM: lowest phenotypically active concentration [2] | lowest phenotypically active concentration [5] | lowest phenotypically active concentration [6]
≤ 0.3 µM: lowest phenotypically active concentration [1] | lowest phenotypically active concentration [3] | lowest phenotypically active concentration [4]

COc1ccc(N2C(=O)CSC2c2cccc(Br)c2)c(OC)c1 (stereo not given)
active: phenotypically active [7] 1 | phenotypically active [8] 1 | phenotypically active [9] 1 | phenotypically active [10] 1 | phenotypically active [11] 1 | phenotypically active [12] 1 | phenotypically active [13] 1 | phenotypically active [14] 1 | phenotypically active [15] 1 | phenotypically active [16] 1 | phenotypically active [17] 1 | phenotypically active [18] 1 | phenotypically active [19] 1 | phenotypically active [20] 1
9 µM: lowest phenotypically active concentration [2] | lowest phenotypically active concentration [3] | lowest phenotypically active concentration [5] | lowest phenotypically active concentration [6]
3 µM: lowest phenotypically active concentration [1] | lowest phenotypically active concentration [4]

COc1cc(C)c(Sc2cnc(NC(=O)c3ccc(CNC(C)C(C)(C)C)cc3)s2)cc1C(=O)N1CCN(C(C)=O)CC1 (stereo not given)
9 µM: lowest phenotypically active concentration [2] | lowest phenotypically active concentration [4]
3 µM: lowest phenotypically active concentration [3] | lowest phenotypically active concentration [6]
active: phenotypically active [7] 1 | phenotypically active [8] 1 | phenotypically active [9] 1 | phenotypically active [10] 1 | phenotypically active [11] 1 | phenotypically active [12] 1 | phenotypically active [13] 1 | phenotypically active [14] 1 | phenotypically active [15] 1 | phenotypically active [16] 1 | phenotypically active [17] 1 | phenotypically active [18] 1 | phenotypically active [19] 1 | phenotypically active [20] 1
1 µM: lowest phenotypically active concentration [1] | lowest phenotypically active concentration [5]

Nc1ccc(-c2ccc3ncc4ccc(=O)n(-c5cccc(C(F)(F)F)c5)c4c3c2)cn1 [Torin 2]
active: phenotypically active [7] 1 | phenotypically active [8] 1 | phenotypically active [9] 1 | phenotypically active [10] 1 | phenotypically active [11] 1 | phenotypically active [12] 1 | phenotypically active [13] 1 | phenotypically active [14] 1 | phenotypically active [15] 1 | phenotypically active [16] 1 | phenotypically active [17] 1 | phenotypically active [18] 1 | phenotypically active [19] 1 | phenotypically active [20] 1
≤ 0.3 µM: lowest phenotypically active concentration [1] | lowest phenotypically active concentration [2] | lowest phenotypically active concentration [3] | lowest phenotypically active concentration [4] | lowest phenotypically active concentration [5] | lowest phenotypically active concentration [6]
